Results filed as inconclusive are left out. Active and inactive are the calls of the source. Calls come from the whole dose curve; as a rule, active = well fitted activation curve with a large enough effect; inconclusive = small, poorly fitted or top-dose-only effect; inactive = flat fitted curve, though single readings scatter.

The target of this assay is D(1A) dopamine receptor (Homo sapiens) (UniProt P21728). In words: HTS Assay for Allosteric Agonists of the Human D1 Dopamine Receptor: Primary Screen for Agonists (AID 488981). The conditions noted are these: Inducible HEK293 T-REx D1 cells, calcium-flux fluorescence, 180 s kinetic; series mostly up to 41.8 µM. The source says: Dopamine receptors (DARs) are involved in the etiology and/or therapy of a number of neuropsychiatric and endocrine disorders. For instance, all receptor-based antiparkinsonian drugs work via stimulating the […] DAR subtype whereas all FDA-approved antipsychotic agents are antagonists of this receptor. […] There are three different types of allosteric modulators that we are seeking, two of which will stimulate or augment receptor signaling, allosteric agonists and potentiators, while the third, allosteric antagonists, will attenuate receptor signaling. The present primary screening assay measures compound agonism by tracking calcium flux in a […], inducible Hek293 Trex D1 cell line.
Sequence of D(1A) dopamine receptor (Homo sapiens) (P21728 whole entry, looked up): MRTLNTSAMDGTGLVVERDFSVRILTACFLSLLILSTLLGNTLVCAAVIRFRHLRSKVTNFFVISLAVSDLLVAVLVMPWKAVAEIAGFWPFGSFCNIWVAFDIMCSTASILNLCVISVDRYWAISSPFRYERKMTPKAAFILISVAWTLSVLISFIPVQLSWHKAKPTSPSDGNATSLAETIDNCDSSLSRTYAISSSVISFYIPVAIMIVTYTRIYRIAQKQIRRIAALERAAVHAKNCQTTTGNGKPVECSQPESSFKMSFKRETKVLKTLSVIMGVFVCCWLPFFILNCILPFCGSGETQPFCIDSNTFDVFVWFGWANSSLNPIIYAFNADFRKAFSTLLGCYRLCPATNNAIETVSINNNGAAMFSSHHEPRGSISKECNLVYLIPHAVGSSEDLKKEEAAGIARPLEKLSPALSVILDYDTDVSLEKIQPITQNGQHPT
Freshly passaged cells are plated in 1536 well black, clear bottom plates at a density of 4000 cells/well in 3 ul of complete media containing 1x tetracycline inducer. After an overnight incubation at 30 C in 5% CO2, cells are loaded with 2 ul of the no wash Calcium Assay Kit (ABD Bioquest) and incubated at room temperature for 30 to 90 minutes. A 10 cycle (1 second/cycle) baseline measurement is taken and then the FDSS online 1536 pintool delivers 23 nl of compound library (as well as dopamine controls) to the plate. The plate is measured for kinetically at 1 cycle/sec for 180 seconds and is considered to be the agonist portion of the assay (eg, compounds which activate a positive calcium response during this portion are flagged as potential agonists). Following the 180 second read, 1 ul of an EC20 of dopamine is delivered by an onboard pipette head. Measurements are taken kinetically for an additional 180 seconds.
`Nc1nc(OCc2ccccc2)c2[nH]cnc2n1`: the outcome was inactive. To `Cc1cc(O)c2c(c1)C(=O)c1cc(O)cc(O)c1C2=O` belongs “inactive”. As to `O=C1NC(=O)C(c2ccccc2[N+](=O)[O-])=C1Nc1ccc(O)c(Cl)c1`, the result was inactive. Take `O=C1c2c(O)cc(O)cc2OC(c2ccc(O)c(O)c2)C1O` (centres undefined): the result was inactive. To `NC(=NCc1ccccc1)NC(=O)c1nc(Cl)c(N)nc1N` belongs “inactive”. `COc1ccc2cc([C@H](C)C(=O)O)ccc2c1`: the result was inactive. To `OC(CN1CCN(c2cccc(Cl)c2)CC1)C(c1ccccc1)c1ccccc1` (centres undefined) belongs “inactive”. `O=c1ccc2ccc(O)c(O)c2o1`: the outcome was inactive.

In the case of `Oc1ccc2ccccc2c1SSc1c(O)ccc2ccccc12`, the outcome was inactive. As for `COc1cc2nc(N3CCN(C(=O)C4CCCO4)CC3)nc(N)c2cc1OC` (centres undefined), the result was inactive. Consider `COc1ccccc1N1CCN(CCN(C(=O)C2CCCCC2)c2ccccn2)CC1`, for which the result was inactive. On to `CC(C)c1ccc2c(c1)c(SC(C)(C)C)c(CC(C)(C)C(=O)O)n2Cc1ccc(Cl)cc1`, for which the result was inactive. To `Nc1ccn([C@@H]2O[C@H](CO)[C@@H](O)C2O)c(=O)n1` (some centres undefined) belongs “inactive”. Take `O=c1cc(N2CCOCC2)oc2c(-c3ccccc3)cccc12`: the outcome was inactive. To `NCCCCNCCCN` belongs “inactive”; to `O=Nc1c(-c2c(O)[nH]c3cc(Br)ccc23)[nH]c2ccccc12`, “inactive”.

As to `Cc1cccc(C#Cc2ccccc2)n1`, the result was inactive. For the compound `CC(=O)O[C@H]1C(=O)[C@@]2(C)C([C@H](OC(=O)c3ccccc3)[C@]3(O)C[C@H](OC(=O)[C@H](O)[C@@H](NC(=O)c4ccccc4)c4ccccc4)C(C)=C1C3(C)C)[C@]1(OC(C)=O)CO[C@@H]1C[C@@H]2O` (some centres undefined), the result was inactive. Regarding `Cc1c(OCC(F)(F)F)ccnc1CS(=O)c1nc2ccccc2[nH]1` (centres undefined), the result was inactive. Regarding `CC1(C)NC(=O)N(c2ccc([N+](=O)[O-])c(C(F)(F)F)c2)C1=O`, the result was inactive. In the case of `C[C@@H](N)C1CCC(C(=O)Nc2ccncc2)CC1` (some centres undefined), the outcome was inactive.

Turning to `O=c1c(O)c(-c2cc(O)c(O)c(O)c2)oc2cc(O)cc(O)c12`, the result was inactive. To `Nc1nc(N)c(N=O)c(OCC2CCCCC2)n1` belongs “inactive”. With `O=C(c1ccccc1)c1ccc2n1CCC2C(=O)O` (centres undefined), the result was inactive. To `Oc1ccc(-c2nc(-c3ccc(F)cc3)c(-c3ccncc3)[nH]2)cc1` belongs “inactive”. With `CC1(C)C(=O)N(CCN2CCC(C(=O)c3ccc(F)cc3)CC2)c2ccccc21`, the outcome was inactive. For `O=C1c2ccccc2-c2n[nH]c3cccc1c23`, the outcome was inactive.

For the compound `O=c1c(O)c(-c2ccc(O)cc2O)oc2cc(O)cc(O)c12`, the outcome was inactive.

As for `CN(C)CCCC1(c2ccc(F)cc2)OCc2cc(C#N)ccc21` (centres undefined), the outcome was inactive. `NNc1nncc2ccccc12`: the outcome was inactive. To `CCOC(=O)C(C)Oc1cccc2c(=O)n(CC(=O)Nc3ccc4c(c3)OCCO4)ccc12` (centres undefined) belongs “inactive”; to `O=C(CCc1ccc(O)cc1)c1c(O)cc(O)cc1O`, “inactive”; to `O=C(O)c1cccnc1Nc1cccc(C(F)(F)F)c1`, “inactive”. To `COc1cc2c(cc1OC)C1CC(=O)C(CC(C)C)CN1CC2` (centres undefined) belongs “inactive”.

The values are drawn from PubChem BioAssay (NCATS).
